From PubChem BioAssay (EPA / NIEHS) come the findings set out here.

The term AC50 denotes the concentration at which the activity in the assay is half-maximal.

A structure can be active in one record and inactive in another. The source made the active and inactive calls. How the source made its calls: active means hit-call score of the fitted dose curve at least 0.9, where 1 is the maximum; inactive means score below 0.9.

Read-out in this assay: ATP-citrate lyase (ACLY), ACLY (gene 47)
The experiment in a line: LTEA_HepaRG_ACLY: Life Technologies and Expression Analysis (LTEA) Assay for ATP-citrate lyase (ACLY) using HepaRG (AID 2283466). To be noted: mRNA level, 48 h; actives raise or lower the signal. The protocol: LTEA_HepaRG is a cell based, multiplexed-readout assay that uses HepaRG, a human liver cell line, with measurements taken at 48 hours after chemical dosing on a 96-well plate.LTEA_HepaRG_ACLY is one of 102 assay component(s) measured in the LTEA HepaRG cell culture assay. It is a marker of Steatosis.Data from the assay component LTEA_HepaRG_ACLY was analyzed into 1 endpoint. This assay endpoint, LTEA_HepaRG_ACLY, was analyzed with bidirectional fitting relative to DMSO as the negative control and baseline of activity. Using a type of inducible reporter, measures of mRNA induction for gain or loss-of-signal activity can be used to understand regulation of transcription factor activity. To generalize the intended target to other relatable targets, this assay endpoint is annotated to the lyase intended target family, where the subfamily is steatosis.
A total of 1060 chemcials from the ToxCast library were tested in eight-point concentration-response experiments. Cell culture and cytotoxicity assays were conducted at Thermo Fisher Scientific's Custom Services facility (Madison, WI). A single lot of human HepaRG cells (Thermo Fisher Scientific, Frederick, MD) was used for the cell culture experiments. 96-well format collagen type I coated plates of human HepaRG cells were prepared using established methods. Briefly, cryopreserved HepaRG cells were thawed, plated at a density of approximately 100,000 cells/well in HepaRG Thaw, Plate, and General Purpose media (HPRG770, Thermo Fisher Scientific), and incubated for 48 hours. 0.5% DMSO was selected as vehicle control to balance the requisite need of DMSO in HepaRG cultures to maintain differentiation (for example, baseline metabolism, proportions of hepatocytes vs. cholangiocytes), while enabling further hepatic receptor pathway activation (for example, PXR and CAR) in response to chemical exposure. 48 hours after plating, the culture medium was replaced with HepaRG Serum-Free Incudtion Media. Cells were exposed to each test chemical in duplicate and maintained in CO2 incubators for another 48 hours. Chemical plates were thawed to room temperature and 200x concentrations of treatment groups were prepared. 8-point conentration-reponse curves were made with the highest exposure at 100 uM, followed by half-log dilutions, all in 0.5% DMSO. Each test plate contained variouse controls, induction positive controls (1mM phenobarbital), cytotoxicity positive controls ([…] aflatoxin B1), vehicle controls (0.5% DMSO), and total lysis controls (0.5% DMSO). Cell morphology images were taken using an Essen IncuCyte FLR automated microscope, with six 96-well plates imaged in about 24 minutes. Images were captured and exported and JPEG files. Spent culture media was transfered to black-well plates for the LDH assay, and remaining media was sorted at -80 C for later use. Cells were treated with RLT buffer and frozen until shipped for gene expression analysis. Total RNA was isolated from the cell suspension in 75 uL of Buffer RLT (Qiagen, Germantown, MD 20874) by Quintiles/Expression Analysis (Durham, NC) using a custom isolation procedure. Total RNA from each plate well was transferred to a preamplification plate. Fluidigm's 96.96 Dynamic ArrayTM (Fluidigm, Amsterdam, the Netherlands) technology was used for gene expression analyses by quantitative reverse transcription polymerase chain reaction (qRT-PCR, performed by Quintiles/Expression Analysis, Durham, NC)89. Standard TaqManTM Assays (Applied Biosystems/ThermoFisher Scientific, Foster City, CA) were used to assess the expression of 93 genes selected based on their selectivity and sensitivity to important hepatic receptors known to be modulated by environmental chemicals; importance in human hepatocyte functionality; and hepatotoxicity. […]
For the compound `CCNc1nc(Cl)nc(NC(C)C)n1`, the compound was called inactive.

On to `CCON=C(CC)C1=C(O)CC(c2c(C)cc(C)cc2C)CC1=O` (stereo not given), for which the call was inactive.

For the compound `COC(=O)N(OC)c1ccccc1COc1ccn(-c2ccc(Cl)cc2)n1`, the outcome was inactive.

With `COP(N)(=O)SC` (stereo not given), the compound was called inactive.

Regarding `CCCCOC(=O)c1ccccc1C(=O)OCCCC`, the call was inactive.

Take `CC(C)Oc1cc(-n2nc(C(C)(C)C)oc2=O)c(Cl)cc1Cl`: the AC50 is 77.4 µM (active).

Take `OC(c1ccc(Cl)cc1)(c1cncnc1)c1ccccc1Cl` (stereo not given): the AC50 was 12.6 µM (active).

Take `CS/C(C)=N/OC(=O)N(C)SN(C)C(=O)O/N=C(\C)SC`: the outcome was inactive.

Consider `COP(=S)(OC)Oc1nc(Cl)c(Cl)cc1Cl`, for which the compound was classed as inactive.

In the case of `CCNc1nc(Cl)nc(NCC)n1`, the outcome was inactive.

Take `C=CCC1=C(C)C(OC(=O)C2C(C=C(C)C)C2(C)C)CC1=O` (stereo not given): the call was inactive.

Take `O=C(Nc1ccccc1)Nc1ccnc(Cl)c1`: the AC50 is 80.4 µM (active).

Regarding `CCOC(=O)CC(SP(=S)(OC)OC)C(=O)OCC` (stereo not given), the compound was called inactive.

In the case of `CON(C)C(=O)Nc1ccc(Cl)c(Cl)c1`, the call was inactive.

Take `CN(C)C(=S)SSC(=S)N(C)C`: the call was inactive.

In the case of `CCCC1COC(Cn2cncn2)(c2ccc(Cl)cc2Cl)O1` (stereo not given), the AC50 is 11.9 µM (active).

Take `N#CC(CCc1ccc(Cl)cc1)(Cn1cncn1)c1ccccc1` (stereo not given): the AC50 is 12.9 µM (active).

For `N#Cc1cc(Br)c(O)c(Br)c1`, the AC50 is 23.5 µM (active).

With `COC(=O)C=C(C)OP(=O)(OC)OC`, the compound was classed as inactive.

`CNC(=S)S`: the compound was classed as inactive.

On to `CNC(=O)ON=CC(C)(C)SC`, for which the result was inactive.

Take `CC1COC(Cn2cncn2)(c2ccc(Oc3ccc(Cl)cc3)cc2Cl)O1` (stereo not given): the AC50 was 86.7 µM (active).

Regarding `COc1ccc(C(c2ccc(OC)cc2)C(Cl)(Cl)Cl)cc1`, the compound was classed as inactive.

Take `Cc1ccc(-c2c(Cl)nc(C#N)n2S(=O)(=O)N(C)C)cc1`: the AC50 is 50 µM (active).

As to `CC(C)C1(C)N=C(c2nc3ccccc3cc2C(=O)O)NC1=O` (stereo not given), the outcome was inactive.

In the case of `COC(=O)c1ccccc1C(=O)OC`, the result was inactive.

As to `CCOC(=O)C(Cl)Cc1cc(-n2nc(C)n(C(F)F)c2=O)c(F)cc1Cl` (stereo not given), the result was inactive.

Regarding `Oc1ccccc1-c1ccccc1`, the call was inactive.

Consider `CCOc1cc(Oc2ccc(C(F)(F)F)cc2Cl)ccc1[N+](=O)[O-]`, for which the compound was called inactive.

Turning to `Cc1c(F)c(F)c(COC(=O)C2C(/C=C(\Cl)C(F)(F)F)C2(C)C)c(F)c1F` (stereo not given), the compound was called inactive.

Turning to `Fc1ccc(Oc2ccnc3cc(Cl)cc(Cl)c23)cc1`, the outcome was inactive.

On to `CCCCNC(=O)n1c(NC(=O)OC)nc2ccccc21`, for which the compound was classed as inactive.

On to `O=C(O)c1nc(Cl)ccc1Cl`, for which the call was inactive.

Regarding `COc1nc(NC(C)C)nc(NC(C)C)n1`, the call was inactive.

On to `N#Cc1nn(-c2c(Cl)cc(C(F)(F)F)cc2Cl)c(N)c1S(=O)C(F)(F)F` (stereo not given), for which the call was inactive.

For `CCCN(CCC)c1c([N+](=O)[O-])cc(S(N)(=O)=O)cc1[N+](=O)[O-]`, the result was inactive and the AC50 is 94.3 µM (active).

Take `Cc1cc(Cl)ccc1OCC(=O)O`: the outcome was inactive.

Regarding `C=CCC1=C(C)[C@@H](OC(=O)[C@@H]2[C@@H](C=C(C)C)C2(C)C)CC1=O`, the compound was called inactive.

For `C#CCOS(=O)OC1CCCCC1Oc1ccc(C(C)(C)C)cc1` (stereo not given), the AC50 is 35 µM (active).
